High-throughput results (PubChem)
An excerpt weighted towards active compounds, which were near 1.2% of everything screened.
KinaseGlo FLuc: Kinase-Glo luciferase inhibition (counter-screen); Q27757; Potency, µM (titrated, usually from 38.3 µM), inactives show at the highest dose activity change, negative = inhibition, most hits filed as inhibitors; 0.28% of 200,000 active; Kinase-Glo luciferase, ATP luminescence, 8 min; active = well fitted inhibition curve with a large enough effect; inconclusive = small, poorly fitted or top-dose-only effect; also: potency is read from the fitted curve at half-maximal effect; nearly all actives have a fitted effect of over 60% in size
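Compound is pinned into ATP-containing buffer (10 uM ATP, imidazole pH 7.2, 7 mM MgCl2). Kinase-Glo luciferase reagent is then added. Light output is recorded following an 8-min room-temperature incubation.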
KCNH2 3.1 block: blocks the human KCNH2 3.1 channel isoform | U2OS KCNH2 3.1, thallium flux FluxOr; stronger effect = lower value | activity change, % (tested at about 1.8 µM) | 0.95% of 340,000 active;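 active = maximum activity change below -70%; inconclusive = maximum activity change from -70% to -50%; inactive = maximum activity change above -50%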;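 also: thallium influx rate constant from kinetic fluorescence after stimulation buffer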
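Measured as rate of thallium-driven FluxOr signal in transduced U2OS cells carrying the 3.1 channel, read kinetically for 2 min upon stimulation; values are rate constants scaled to DMSO control wells.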
KCNH2 WT inh: blocks the wildtype human KCNH2 potassium channel; U2OS, BacMam KCNH2, thallium flux FluxOr; stronger effect = lower value; activity change, % at 1.84 µM; 0.37% of 340,000 active;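 active = maximum activity change below -70%; inconclusive = maximum activity change between -70% and -50%; inactive = maximum activity change above -50%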
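U2OS cells were transduced with wild-type KCNH2 virus (2.03 x 10^8 / mL) for 4 h at room temperature, then cultured overnight at 37 C. Thallium flux was read with FluxOr dye. Rate constants were normalized to DMSO controls.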
* hit, by the source's call; ? = inconclusive; / = not tested or not shown; ! = not confirmed by another sample; [ ] = dose if it differs, or a comment. % is scaled to controls: 0 for no effect and ±100 for the full control effect.

SMILES | KinaseGlo FLuc | KCNH2 3.1 block | KCNH2 WT inh
N/C(=N/OC(=O)c1ccccc1F)c1nonc1N | 11µM* | 10 | 5
COc1ccc(NC(=O)c2cc(-c3ccc(C)o3)nc3ccccc23)c(OC)c1 | / | 2 | -27
CCn1ccnc1CN1CCC(CO)(CCOc2ccccc2)CC1 | / | -7 | 12
CCCn1ncc(CN2CCC(n3nccc3NC(=O)c3ccccc3Cl)CC2)c1C | / | ? | -88*
CS(=O)(=O)Nc1c(O)ccc2c1CCC[C@H]2C1=NCCN1 | 2% | / | /
O=C(Nc1cccc(-c2cccc(F)c2)c1)C1CCN(C2CCC2)CC1 | / | -91* | -97*
O=C(O)C(c1ccccc1)N1C(=O)c2ccccc2C1=O (configuration not stated) | / | 13 | -13
Cc1nc2ccc(F)cc2cc1C(=O)Nc1ccc(Cl)c(Cl)c1 | 2% | 4 | -130*
OC(COc1ccc2c(c1)CCC2)CN1CCN(c2ccccc2F)CC1 (configuration not stated) | 6% | -25 | 15
Oc1ccccc1C(=S)N1CCN(c2cccc(Cl)c2)CC1 | 2% | -20 | -7
Cc1ccc(NC(=O)COC(=O)CNC(=O)c2cccs2)cc1S(=O)(=O)N1CCOCC1 | / | -7 | -3
O=C(NC1CCCc2ccccc21)c1cccnc1 (configuration not stated) | -1% | -5 | -6
CCc1ccc(OCc2nc(-c3ccccn3)no2)c(Br)c1 | -17% | 12 | -5
COc1ccc([C@@]2(O)c3c(ccc(CC=C(C)C)c3O)NC(=O)[C@@H]2OC)cc1 | / | 5 | -9
OCCC1CN(Cc2cc(F)ccc2F)CCN1CCCc1ccccc1 (configuration not stated) | / | -21 | 25
CC(C)(C)S(=O)N1Cc2cc(CO)cc(-c3ccccc3)c2[C@@H]1CCO (some centres not stated) | / | -9 | -5
CCn1ncc(C(=O)Nc2ccc(F)cc2)c1C | / | 3 | 3
COCCN1CCN(Cc2cn(C)nc2-c2cccc(Cl)c2)CC1 | -3% | 5 | 3
Nc1ccc(Sc2ccccc2)nc1 | / | 2 | -6
NS(=O)(=O)c1ccc(NC(=O)COC(=O)c2ccc(S(=O)(=O)N3CCOCC3)cc2)cc1 | / | 6 | 1
O=C(O)CC(c1ccccc1)N1C(=O)c2ccccc2C1=O (configuration not stated) | / | -76* | -1
Cc1c(C(=O)NC(C)c2ccncc2)oc2ccccc12 (configuration not stated) | 2% | -109* | -7
Cc1ccc(C2=NC(=O)/C(=C/c3cc(O)c(O)c(Br)c3)S2)cc1 | 10µM* | -8 | 4
CCOC(=O)C1(Cc2ccccc2C(F)(F)F)CCN(CCCn2cccn2)CC1 | -1% | -5 | 31
O=C(COc1ccc(Br)cc1)NNC(=O)c1ccc(-n2cncn2)c([N+](=O)[O-])c1 | / | 12 | 1
SMILES | KinaseGlo FLuc | KCNH2 3.1 block | KCNH2 WT inh
c1ccc(CN2COc3c(ccc4c5c(ccc34)CN(Cc3ccccc3)CO5)C2)cc1 | -1%[7.66 µM] | / | /
COc1ccc(C(=O)O)cc1S(=O)(=O)Nc1ccc(N2CCCCC2)cc1 | / | -5 | -13
COc1ncnc2c1ncn2CCCNCC(c1ccccc1)c1ccccc1 | / | 15 | -5
Cc1ccc2c(c1)C(N1CCCC1=O)CC(c1ccco1)N2 (configuration not stated) | 11µM* | 8 | 1
CCC(C)NS(=O)(=O)c1ccc(NC(C)=O)cc1 (configuration not stated) | -1% | -9 | 15
COc1ccc(C2/C(=C(/O)c3ccccc3)C(=O)C(=O)N2c2ccccn2)cc1OC (configuration not stated) | 1% | -13 | -1
c1ccc2c(c1)nc(NCc1ccc3c(c1)OCO3)n2CCN1CCOCC1 | -1% | -31 | 7
O=S(=O)(Nc1ccc(Cl)cc1)c1cccc2nsnc12 | / | 23 | -4
O=[N+]([O-])c1ccc(COc2cccc3cccnc23)cc1 | / | 14 | 8
Cc1ccc(N(Cc2ccccc2)C(=O)c2ccc(F)c(S(=O)(=O)N3CCOCC3)c2)cc1 | / | -93* | -12
Cc1ccc(C(=O)N/C(=C\c2ccco2)C(=O)NCCCn2ccnc2)cc1C | 9% | -6 | -1
COC(=O)c1cc(Br)ccc1N(Cc1cc(OC)cc(OC)c1)S(C)(=O)=O | / | 1 | -4
O=C(Nc1ccc(F)cc1)c1cc(-c2ccccn2)nc2c(Cl)cccc12 | / | -42 | -19
Cc1c(C=O)c2ccccc2n1CC(=O)NCc1ccccc1 | 3% | 35 | -2
COc1c(C)cc(S(=O)(=O)N2CCOCC2)c(C)c1C | 5% | -172* | -4
COCCN1Cc2cccc(C(=O)Nc3cccc(-c4nc5ccccc5[nH]4)c3)c2C1=O | / | -73* | 26
CCOc1ccc(C(=O)Nc2ccc(-c3nc4ccccc4[nH]3)cc2)cc1[N+](=O)[O-] | -2% | -71* | -19
c1ccc(N2CCN(c3ccc4nncn4n3)CC2)nc1 | 0% | -184* | 19
Cc1cc(NC(=O)c2ccc3c(c2)OCCO3)ccc1NC(=O)c1ccco1 | 11µM* | 0 | -5
O=S(=O)(Nc1cc(C(F)(F)F)ccc1N1CCOCC1)c1ccccc1 | / | 3 | 5
O=C(c1cc(-c2cccc(Cl)c2)on1)N1CCCC1 | / | -131* | -7
Cc1ccc(S(=O)(=O)Nc2cccc(C(=O)NCC3(N4CCCCC4)CCCCC3)c2)cc1F | / | -78* | 4
CCOc1ccc(CCNC(=O)COC(=O)Cn2nc(C)c([N+](=O)[O-])c2C)cc1OCC | / | 12 | -3
Cc1cc2nc3n(c2cc1C)CC1CC(C(=O)NCC2CC2)N(C)C31 (configuration not stated) | / | 8 | 5
O=C(NCCc1cccc(C(F)(F)F)c1)C1CCC(=O)N(C2CC2)C1 (configuration not stated) | / | 12 | 19
SMILES | KinaseGlo FLuc | KCNH2 3.1 block | KCNH2 WT inh
CN(C)S(=O)(=O)c1cccc(NC(=O)c2ccc(S(=O)(=O)N3CCCC3)cc2)c1 | / | 10 | -8
NS(=O)(=O)c1ccc(CCNC(=O)C2CCCN(S(=O)(=O)c3cccnc3)C2)cc1 (configuration not stated) | -1% | 2 | -8
C=C[C@@H]1c2cc(C)ccc2N(S(=O)(=O)c2ccc(C)cc2)[C@H](c2ccc(OC(C)=O)cc2)C1(C#N)C#N | / | -18 | -5
CCc1c(C)c2cc(Cl)c(O)c(CN(C)C)c2oc1=O | 2% | -88* | -7
N#CCC(=O)Nc1ccc(C(=O)OCC(=O)Nc2ccccc2Sc2ccccc2)cc1 | -4% | -4 | -6
O=C(CCC(=O)N1CCOc2ccccc21)N1CCN(c2ccccc2)CC1 | / | -4 | 4
CC(=O)N1CCC(C(=O)NC2CCCc3c2cnn3-c2cc(F)cc(F)c2)CC1 (configuration not stated) | / | 13 | 7
Cc1ccc2oc(C(=O)Nc3cc(C)on3)c(C)c2c1 | / | 1 | 0
